Results as given in PubChem BioAssay AID1159580 (chemical genetic matrix, 2015).
About 2,000 (36%) of roughly 5,500 compounds were called active. Another 18% or so got no clear call; they are omitted. No stated cut-off is given here; in the data, active means normalized growth mostly below about 0.91 (no sharp cut-off); inconclusive means no clear call, values can overlap the other calls; inactive means mostly above about 0.92. Some of the results follow.

Experiment: chemical genetic growth profiling, strain panel (AID 1159580);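 further: tested at 20 µM; growth read once vehicle control cultures reached saturation at 30 °C; 1 = growth at the plate median or of vehicle wells; lower values mean less growth of the strain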
Details: growth OD
[1] = S. cerevisiae deletion strains, locus YDL101C, strain DUN1, active compounds read low
[2] = S. cerevisiae deletion strains, locus YHR030C, strain SLT2, active compounds read low

Measured: normalized growth

COc1ccccc1NC(=S)NCCC(=O)O
inactive: S. cerevisiae deletion strains, locus YAL013W, strain DEP1, active compounds read low 1.01 | S. cerevisiae deletion strains, locus YBR229C, strain ROT2, active compounds read low 1 | S. cerevisiae deletion strains, locus YCL061C, strain MRC1, active compounds read low 1 | [1] 0.985 | S. cerevisiae deletion strains, locus YDR150W, strain NUM1, active compounds read low 0.955 | S. cerevisiae deletion strains, locus YEL061C, strain CIN8, active compounds read low 0.991 | S. cerevisiae deletion strains, locus YGR078C, strain PAC10, active compounds read low 0.995 | [2] 1.03 | S. cerevisiae deletion strains, locus YHR087W, strain rtc3, active compounds read low 0.986 | S. cerevisiae deletion strains, locus YJL187C, strain SWE1, active compounds read low 1.01 | S. cerevisiae deletion strains, locus YJR075W, strain HOC1, active compounds read low 1.03 | S. cerevisiae deletion strains, locus YLR039C, strain RIC1, active compounds read low 1.03 | S. cerevisiae deletion strains, locus YLR058C, strain SHM2 (second series), active compounds read low 1.01 | S. cerevisiae deletion strains, locus YLR085C, strain ARP6, active compounds read low 1.03 | S. cerevisiae deletion strains, locus YLR262C, strain YPT6, active compounds read low 1.02 | S. cerevisiae deletion strains, locus YML094W, strain GIM5, active compounds read low 0.963 | S. cerevisiae deletion strains, locus YMR219W, strain ESC1, active compounds read low 1.01 | S. cerevisiae deletion strains, locus YMR263W, strain SAP30, active compounds read low 0.989 | S. cerevisiae deletion strains, locus YNL153C, strain GIM3, active compounds read low 0.996 | S. cerevisiae deletion strains, locus YNL298W, strain CLA4 (second series), active compounds read low 1.02 | S. cerevisiae deletion strains, locus YNL322C, strain KRE1, active compounds read low 0.999 | S. cerevisiae deletion strains, locus YNR030W, strain Alg12, active compounds read low 1.01 | S. cerevisiae deletion strains, locus YPL055C, strain LGE1, active compounds read low 0.919 | S. cerevisiae deletion strains, locus YPL241C, strain CIN2, active compounds read low 1.07 | S. cerevisiae deletion strains, locus YPR135W, strain CTF4, active compounds read low 0.984 | S. cerevisiae strains, strain wild type, active compounds read low 1.01

CCOC(=O)NC(=S)Nc1ccc(C(C)(C)C)cc1NC(=S)NC(=O)OCC
inactive: S. cerevisiae deletion strains, locus YAR019C, strain CDC15, active compounds read low 0.986 | S. cerevisiae deletion strains, locus YBL105C, strain PKC1, active compounds read low 0.985 | S. cerevisiae deletion strains, locus YBR135W, strain CKS1, active compounds read low 0.98 | S. cerevisiae deletion strains, locus YBR136W, strain MEC1, active compounds read low 0.979 | S. cerevisiae deletion strains, locus YBR160W, strain CDC28, active compounds read low 0.991 | S. cerevisiae deletion strains, locus YDL017W, strain CDC7, active compounds read low 0.989 | S. cerevisiae deletion strains, locus YDL028C, strain MPS1, active compounds read low 0.979 | [1] 0.982 | S. cerevisiae deletion strains, locus YDL108W, strain KIN28, active compounds read low 0.985 | S. cerevisiae deletion strains, locus YDL132W, strain cdc53, active compounds read low 0.983 | S. cerevisiae deletion strains, locus YDL214C, strain PRR2, active compounds read low 0.94 | S. cerevisiae deletion strains, locus YDR052C, strain DBF4, active compounds read low 0.982 | S. cerevisiae deletion strains, locus YDR054C, strain cdc34, active compounds read low 0.983 | S. cerevisiae deletion strains, locus YDR226W, strain ADK1, active compounds read low 0.988 | S. cerevisiae deletion strains, locus YDR477W, strain SNF1, active compounds read low 0.921 | S. cerevisiae deletion strains, locus YER123W, strain YCK3, active compounds read low 0.879 | S. cerevisiae deletion strains, locus YER133W, strain GLC7, active compounds read low 0.934 | S. cerevisiae deletion strains, locus YFL009W, strain cdc4, active compounds read low 0.974 | S. cerevisiae deletion strains, locus YFL029C, strain CAK1, active compounds read low 0.985 | S. cerevisiae deletion strains, locus YFR003C, strain YPI1, active compounds read low 0.986 | S. cerevisiae deletion strains, locus YFR019W, strain FAB1, active compounds read low 0.922 | S. cerevisiae deletion strains, locus YFR028C, strain CDC14, active compounds read low 0.986 | S. cerevisiae deletion strains, locus YGR040W, strain KSS1, active compounds read low 0.923 | S. cerevisiae deletion strains, locus YGR052W, strain FMP48, active compounds read low 1.04 | S. cerevisiae deletion strains, locus YGR092W, strain DBF2, active compounds read low 0.572 | [2] 1.08 | S. cerevisiae deletion strains, locus YHR079C, strain IRE1, active compounds read low 0.985 | S. cerevisiae deletion strains, locus YHR082C, strain KSP1, active compounds read low 1.05 | S. cerevisiae deletion strains, locus YHR205W, strain SCH9, active compounds read low 0.985 | S. cerevisiae deletion strains, locus YIL147C, strain SLN1, active compounds read low 0.978 | S. cerevisiae deletion strains, locus YJL095W, strain BCK1, active compounds read low 0.995 | S. cerevisiae deletion strains, locus YJL128C, strain PBS2, active compounds read low 0.944 | S. cerevisiae deletion strains, locus YJL157C, strain FAR1, active compounds read low 0.911 | S. cerevisiae deletion strains, locus YJR016C, strain ILV3, active compounds read low 0.981 | S. cerevisiae deletion strains, locus YJR066W, strain TOR1 (second series), active compounds read low 0.778 | S. cerevisiae deletion strains, locus YJR066W, strain TOR1, active compounds read low 1.06 | S. cerevisiae deletion strains, locus YKL048C, strain ELM1, active compounds read low 0.928 | S. cerevisiae deletion strains, locus YKL067W, strain YNK1, active compounds read low 0.932 | S. cerevisiae deletion strains, locus YKL101W, strain HSL1, active compounds read low 0.961 | S. cerevisiae deletion strains, locus YKL193C, strain SDS22, active compounds read low 0.987 | S. cerevisiae deletion strains, locus YKL203C, strain TOR2, active compounds read low 0.989 | S. cerevisiae deletion strains, locus YLR113W, strain HOG1, active compounds read low 1.02 | S. cerevisiae deletion strains, locus YLR133W, strain CKI1, active compounds read low 0.948 | S. cerevisiae deletion strains, locus YLR403W, strain SFP1, active compounds read low 0.91 | S. cerevisiae deletion strains, locus YML070W, strain DAK1, active compounds read low 0.925 | S. cerevisiae deletion strains, locus YMR001C, strain CDC5, active compounds read low 0.985 | S. cerevisiae deletion strains, locus YMR205C, strain PFK2 (second series), active compounds read low 0.924 | S. cerevisiae deletion strains, locus YMR277W, strain FCP1, active compounds read low 0.981 | S. cerevisiae deletion strains, locus YNL006W, strain LST8, active compounds read low 0.98 | S. cerevisiae deletion strains, locus YNL020C, strain ARK1, active compounds read low 0.928 | S. cerevisiae deletion strains, locus YNL161W, strain CBK1, active compounds read low 0.986 | S. cerevisiae deletion strains, locus YNL183C, strain NPR1, active compounds read low 1.06 | S. cerevisiae deletion strains, locus YNL207W, strain RIO2, active compounds read low 0.981 | S. cerevisiae deletion strains, locus YNL222W, strain SSU72, active compounds read low 0.98 | S. cerevisiae deletion strains, locus YNL307C, strain MCK1 (second series), active compounds read low 0.926 | S. cerevisiae deletion strains, locus YOL078W, strain AVO1, active compounds read low 0.979 | S. cerevisiae deletion strains, locus YOL136C, strain PFK27, active compounds read low 0.931 | S. cerevisiae deletion strains, locus YOR061W, strain CKA2, active compounds read low 0.712 | S. cerevisiae deletion strains, locus YOR119C, strain RIO1, active compounds read low 0.959 | S. cerevisiae deletion strains, locus YOR231W, strain MKK1, active compounds read low 0.997 | S. cerevisiae deletion strains, locus YOR329C, strain SCD5, active compounds read low 0.983 | S. cerevisiae deletion strains, locus YPL031C, strain PHO85, active compounds read low 0.93 | S. cerevisiae deletion strains, locus YPL153C, strain RAD53, active compounds read low 0.897 | S. cerevisiae deletion strains, locus YPL204W, strain HRR25, active compounds read low 0.924 | S. cerevisiae deletion strains, locus YPL209C, strain IPL1, active compounds read low 0.989 | S. cerevisiae deletion strains, locus YPL256C, strain CLN2, active compounds read low 1.04 | S. cerevisiae deletion strains, locus YPR025C, strain CCL1, active compounds read low 0.986 | S. cerevisiae deletion strains, locus YPR106W, strain ISR1, active compounds read low 0.986 | S. cerevisiae deletion strains, locus YPR111W, strain DBF20, active compounds read low 0.978 | S. cerevisiae deletion strains, strain NNK1, active compounds read low 0.981 | S. cerevisiae deletion strains, strain TSCII, active compounds read low 0.985
